D2 antag – antagonists of human D2 dopamine receptor; HEK293 TREx D2 cells, calcium flux, dopamine EC80; inhibition, % at 10 µM; 340,000 tested, 2% active; in the data active = inhibition above about 30%; inactive = below that, where a call was filed
Target sequence (P14416 whole entry, looked up): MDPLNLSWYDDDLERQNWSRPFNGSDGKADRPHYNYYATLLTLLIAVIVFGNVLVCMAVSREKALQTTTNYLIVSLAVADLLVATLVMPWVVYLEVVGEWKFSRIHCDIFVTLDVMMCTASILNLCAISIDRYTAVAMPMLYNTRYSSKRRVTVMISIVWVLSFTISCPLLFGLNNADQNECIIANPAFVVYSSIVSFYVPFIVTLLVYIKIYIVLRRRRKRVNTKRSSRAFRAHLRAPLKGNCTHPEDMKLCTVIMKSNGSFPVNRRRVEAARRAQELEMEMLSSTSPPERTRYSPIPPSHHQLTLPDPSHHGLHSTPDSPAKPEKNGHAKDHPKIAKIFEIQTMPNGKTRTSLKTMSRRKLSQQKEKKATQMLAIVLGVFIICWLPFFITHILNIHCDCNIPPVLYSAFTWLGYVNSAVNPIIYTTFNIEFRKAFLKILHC
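Tetracycline-induced HEK293 TREx cells expressing D2 receptor forced-coupled to calcium signalling, loaded with no-wash calcium dye. Compounds added and calcium flux read 180 s, then dopamine added at EC80 and read a further 180 s.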
D2 PAM-1 – positive allosteric modulators of human D2 dopamine receptor | P14416 | AID 624464 | DiscoveRx D2 beta-arrestin cells, luminescence, 90 min; 100% = 57 uM dopamine signal | potentiation, % (concentration not given with the values) | 360,000 tested, 0.23% active; in the data active = potentiation above about 50%
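PathHunter D2 cells, attached overnight at 37 deg C, received compound in DMSO plus dopamine at EC20 (50 nM final) for 90 min at 37 deg C. Beta-arrestin recruitment was read as luminescence after 1 h with detection reagent at ambient temperature.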
D2 ag-1 – agonists of human D2 dopamine receptor; HEK293 T-REx D2 cells, calcium flux agonist mode; 340,000 tested, 0.53% active; P14416; activation, % at 2 µM;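 active = activation over 3 SD above normal in the single-dose calcium agonist read, cut at about 30% in these data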
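Calcium-flux readout, 1 cycle/sec over 180 s following compound pin transfer, in inducible HEK293 Trex D2 cells (force-coupled); dopamine controls included. Positive calcium responses during this window marked compounds as potential agonists.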
D2 ag-2 – activates the human D2 dopamine receptor; P14416; DiscoveRx PathHunter D2 beta-arrestin, luminescence, 90 min; 100% = 57 uM dopamine signal; activation, % (concentration not given with the values); 360,000 tested, 0.084% active; in the data active = activation above about 40%
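DiscoveRx PathHunter D2 beta-arrestin cells (2,100/well) attached overnight, then compound-stimulated 90 min at 37 C in HBSS/10 mM HEPES/0.1% Tween-20 buffer; beta-galactosidase complementation read by luminescence after 1 h at ambient temperature. Dopamine 57 uM final (EC100) as control.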
D2 PAM-2 – positive allosteric modulators of human D2 dopamine receptor. P14416. HEK293 T-REx D2, calcium flux, EC20 dopamine potentiation. potentiation, % at 10 µM. 340,000 tested, 0.34% active;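 active = potentiation over 3 SD above the plate norm, cut at about 30% in these data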
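Cells plated with tetracycline inducer and held overnight at 30 C; calcium dye loaded 30–90 min at room temperature; baseline taken, compound added and read 180 s; EC20 dopamine then added and read 180 s.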
Numbers stand for hits; n = inactive; x = no result given. Only some compounds are listed: those with a hit (about 2.4% of all), similar ones and a draw of the others.

SMILES | D2 antag | D2 PAM-1 | D2 ag-1 | D2 ag-2 | D2 PAM-2
COc1cc(/C=N/NC(=O)C(=O)NCc2cccnc2)ccc1O | n | n | n | n | n
COc1ccccc1Nc1nn2c(=O)c3ccc(C(=O)NCCC4=CCCCC4)cc3nc2s1 | x | x | n | x | n
O=S(=O)(CC(O)(c1ccccc1)c1ccccc1)CC(O)(c1ccccc1)c1ccccc1 | x | n | x | n | x
Cn1c(=O)c2sccc2n2c(CCCC(=O)Nc3ccc(F)c(F)c3)nnc12 | x | x | n | x | n
COCCCn1c(=N)c(S(=O)(=O)c2ccccc2)cc2c(=O)n3cccc(C)c3nc21 | x | x | x | x | n
Cc1cc(-c2ccc(C(C)C)c(S(=O)(=O)Nc3ccccn3)c2)on1 | 31 | n | n | n | n
CCOc1ccc(NC(=O)c2c(NC(=O)c3ccco3)sc3c2CCC(C(C)(C)C)C3)cc1 (stereo not given) | x | x | n | x | n
O=C(COC(=O)CCCC1=NS(=O)(=O)c2ccccc2N1)Nc1ccccc1 | n | n | n | n | 38
Cn1nc(-c2ccc(OCC(=O)Nc3cccc(C(F)(F)F)c3)cc2)c2ccccc2c1=O | x | x | n | x | n
CCCCOC(=O)C1=C(C)NC(=O)NC1c1cccc([N+](=O)[O-])c1 (stereo not given) | n | n | n | n | n
COc1ccc(-c2ccc(SCc3cccnc3)nn2)cc1OC | x | 54 | x | n | x
C/C(CC(=O)Nc1ccc2c(c1)OCCO2)=N\NC(=O)C(=O)Nc1ccccc1C | 32.0 | n | n | n | n
CC(C)Oc1ccc(CNS(=O)(=O)c2ccc(-c3cc(C(F)(F)F)on3)s2)cc1 | x | x | n | x | n
CC(C)c1ccc(NC(=O)[C@H](NC(=O)[C@@H]2Cc3ccccc3CN2)c2ccccc2)cc1 | 33 | n | n | n | n
O=C(Nc1ccc(F)cc1Cl)C1CCN(c2ncnc3c2nc2n3CCCCC2)CC1 | x | x | n | x | n
CCOC(=O)N1CCN(C(=O)C(=O)Nc2sc3c(c2C(N)=O)CC(C)(C)OC3)CC1 | 33 | n | n | n | n
CN1/C(=C\C(=O)c2cccnc2)C(C)(C)c2ccccc21 | 32 | n | n | n | n
Cc1cc(NC(=O)c2ccccc2F)nc2c1c(=O)oc1ccccc12 | n | n | n | n | 42
COc1ccccc1N1CCN(C2CCCN(C(=O)c3oc(C)cc3C)C2)CC1 (stereo not given) | 46 | n | n | n | n
CCOC(=O)C1CCCN(Cc2nc(N)nc(Nc3ccccc3OC)n2)C1 (stereo not given) | 34.4 | n | n | n | n
COc1cccc(CNC(=O)c2nnc(Cc3ccc(Cl)cc3)o2)c1 | x | x | x | x | n
COc1ccc(CCNC(=O)CN(c2ccccc2)S(=O)(=O)N(C)C)cc1OC | x | x | n | x | n
Cc1cc(C)c(C(=O)c2ccc(C(=O)NC(C)(C)C)cc2)c(C)c1 | 40 | n | n | n | n
O=C(O)c1ccc(S(=O)(=O)c2ccc3c(c2)C(=O)N(NC(=O)c2ccc(O)cc2)C3=O)cc1 | n | n | n | n | n
Cc1ccc(OCCCCn2cnc3ccccc32)c(C)c1 | n | n | n | n | n
SMILES | D2 antag | D2 PAM-1 | D2 ag-1 | D2 ag-2 | D2 PAM-2
O=C(OCC(=O)N1CCCC1=O)c1ccc(O)cc1O | n | n | n | n | n
Cc1nc2nncn2c(N2CCN(c3ccccc3)CC2)c1C | x | x | x | x | n
Clc1cccc(CN2CCC(Cc3ccccc3)CC2)c1 | x | n | x | n | x
COc1cc(OC)c(C(=O)Oc2ccc3c(c2)OCO3)cc1OC | 30 | n | n | n | n
C=CCn1c(SCC(=O)Nc2ccc(O)cc2)nc2sc(CC)cc2c1=O | 31.1 | n | n | n | n
COc1cc(/C=C2\SC(N3CCc4ccccc4C3)=NC2=O)cc(OC)c1OC | 56 | n | n | n | n
CCCN(Cc1nnc(-c2cccs2)o1)C(=O)CN1C(=O)NC2(CCCCC2)C1=O | 31 | n | n | n | n
COc1ccccc1/C=C/CN1CCCC(CCC(=O)NCc2ccc(F)c(F)c2)C1 (stereo not given) | 33 | n | n | n | n
O=C(CN(c1ccccc1)S(=O)(=O)c1ccc(Cl)cc1)Nc1cccnc1 | 34 | n | n | n | n

Bioassay records deposited in PubChem by National Center for Advancing Translational Sciences (NCATS).
